For assay [1], the system named is Plasmodium falciparum Sir2 (PF13_0152, Sir2A). The experiment in a line: pfSir2 binders on small-molecule microarrays, primary screen, biochemical, small-molecule microarray, 635 nm fluorescence (AID 1098).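 Note: score merges spot fluorescence intensity with its signal-to-noise ratio.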 To be noted: small-molecule microarray binding, fluorescence 635 nm; higher = more signal.
A short description of assay [2]: small-molecule microarray binders of probe aDKK1, primary screen, biochemical, biotinylated probe, 635/667 nm fluorescence (AID 1099).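 Note: score merges 667nm spot fluorescence with signal to noise across triplicate slides; reference of the scale not given here.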 To be noted: higher = more signal.
Assay [3] is described as follows: small-molecule microarray binders of probe aCHRDL2, primary screen, biochemical, biotinylated probe, 635/667 nm fluorescence (AID 1100). The settings on record: higher = more signal.
Assay [4] can be described thus: splicing luciferase reporter signal modulators, primary screen, spliceosome inhibition project, cell-based, HEK293, splice +/- reporter (AID 1101).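 Note: HEK293 cells carrying a splicing-competent luciferase reporter gene; test concentration not given here.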 The settings on record: luminescence, 24 h, higher = more signal, called active from +8 up or from −8 down. (A reporter such as luciferase makes a cellular process visible.)
Assay [5] has as its target Fibroblast growth factor 10 (Homo sapiens) (UniProt O15520). In words: FGF10 binders on small-molecule microarrays, primary screen, biochemical, small-molecule microarray, 635 nm fluorescence (AID 1102). To be noted: FGF10 binding, fluorescence 635 nm, higher = more signal.
The test system of assay [6] is glycogen synthase kinase-3 (GSK3A per assay name; protocol says GSK3B). In words: GSK3 binders on small-molecule microarrays, primary screen, biochemical, small-molecule microarray, 635 nm fluorescence, GSK3A (AID 1103). Note: the record names both GSK3A and GSK3B. To be noted: small-molecule microarray binding, fluorescence 635 nm; higher = more signal.
In assay [7] the target is Epidermal growth factor receptor (Homo sapiens) (UniProt P00533). The experiment in a line: EGFR binders on small-molecule microarrays, primary screen, biochemical, small-molecule microarray, 635 nm fluorescence (AID 1104).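 Note: score merges 667 nm emission intensity with spot signal to noise over triplicate slides.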 To be noted: EGFR binding, higher = more signal.
Assay [8] deals with Follistatin-related protein 3 (Homo sapiens) (UniProt O95633). In words: FSTL3 binders on small-molecule microarrays, primary screen, biochemical, small-molecule microarray, 635 nm fluorescence (AID 1105).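 Note: score merges emission near 667 nm and signal to noise per printed spot across three slides.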 To be noted: FSTL3 binding, higher = more signal.
The target of assay [9] is Dickkopf-related protein 1 (Homo sapiens) (UniProt O94907). The experiment in a line: DKK1 binders on small-molecule microarrays, primary screen, biochemical, small-molecule microarray, 635 nm fluorescence scan (AID 1106).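 Note: score merges emission near 667 nm with signal to noise over three replicate slides.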 To be noted: DKK1 binding, higher = more signal.
Assay [10] has as its system Inhibin beta A chain (activin A). The experiment in a line: INHBA (activin A) binders on microarrays, primary screen, biochemical, small-molecule microarray, 635 nm fluorescence scan (AID 1107).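 Note: mouse activin A protein probed at 4.33 µg/mL on printed slides; score merges bound-protein fluorescence near 667 nm with spot signal-to-noise.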 To be noted: small-molecule microarray binding, higher = more signal.

The structures appear in SMILES notation. The source made the active and inactive calls.

Chain of Follistatin-related protein 3 (Homo sapiens) (O95633 whole entry, looked up): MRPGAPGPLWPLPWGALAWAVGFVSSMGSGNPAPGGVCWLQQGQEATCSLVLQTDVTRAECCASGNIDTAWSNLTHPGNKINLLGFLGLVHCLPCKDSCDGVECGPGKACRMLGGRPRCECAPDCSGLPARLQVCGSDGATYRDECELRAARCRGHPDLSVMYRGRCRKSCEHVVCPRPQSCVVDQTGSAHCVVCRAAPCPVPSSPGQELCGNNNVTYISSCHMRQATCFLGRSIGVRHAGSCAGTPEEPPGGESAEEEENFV
Chain of Dickkopf-related protein 1 (Homo sapiens) (O94907 whole entry, looked up): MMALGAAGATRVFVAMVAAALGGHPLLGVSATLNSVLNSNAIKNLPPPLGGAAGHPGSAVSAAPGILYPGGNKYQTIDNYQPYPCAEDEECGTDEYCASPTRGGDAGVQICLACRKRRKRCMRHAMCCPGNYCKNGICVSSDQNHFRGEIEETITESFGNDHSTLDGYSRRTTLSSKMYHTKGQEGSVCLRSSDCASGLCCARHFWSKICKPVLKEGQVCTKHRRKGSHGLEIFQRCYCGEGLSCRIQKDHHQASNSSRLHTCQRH
Chain of Fibroblast growth factor 10 (Homo sapiens) (O15520 whole entry, looked up): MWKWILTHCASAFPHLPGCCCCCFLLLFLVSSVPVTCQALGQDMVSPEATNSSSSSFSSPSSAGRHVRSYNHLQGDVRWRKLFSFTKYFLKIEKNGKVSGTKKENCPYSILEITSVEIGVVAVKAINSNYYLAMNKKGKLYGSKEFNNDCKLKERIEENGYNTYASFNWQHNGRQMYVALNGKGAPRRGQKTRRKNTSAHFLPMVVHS
Chain of Epidermal growth factor receptor (Homo sapiens) (P00533 whole entry, looked up): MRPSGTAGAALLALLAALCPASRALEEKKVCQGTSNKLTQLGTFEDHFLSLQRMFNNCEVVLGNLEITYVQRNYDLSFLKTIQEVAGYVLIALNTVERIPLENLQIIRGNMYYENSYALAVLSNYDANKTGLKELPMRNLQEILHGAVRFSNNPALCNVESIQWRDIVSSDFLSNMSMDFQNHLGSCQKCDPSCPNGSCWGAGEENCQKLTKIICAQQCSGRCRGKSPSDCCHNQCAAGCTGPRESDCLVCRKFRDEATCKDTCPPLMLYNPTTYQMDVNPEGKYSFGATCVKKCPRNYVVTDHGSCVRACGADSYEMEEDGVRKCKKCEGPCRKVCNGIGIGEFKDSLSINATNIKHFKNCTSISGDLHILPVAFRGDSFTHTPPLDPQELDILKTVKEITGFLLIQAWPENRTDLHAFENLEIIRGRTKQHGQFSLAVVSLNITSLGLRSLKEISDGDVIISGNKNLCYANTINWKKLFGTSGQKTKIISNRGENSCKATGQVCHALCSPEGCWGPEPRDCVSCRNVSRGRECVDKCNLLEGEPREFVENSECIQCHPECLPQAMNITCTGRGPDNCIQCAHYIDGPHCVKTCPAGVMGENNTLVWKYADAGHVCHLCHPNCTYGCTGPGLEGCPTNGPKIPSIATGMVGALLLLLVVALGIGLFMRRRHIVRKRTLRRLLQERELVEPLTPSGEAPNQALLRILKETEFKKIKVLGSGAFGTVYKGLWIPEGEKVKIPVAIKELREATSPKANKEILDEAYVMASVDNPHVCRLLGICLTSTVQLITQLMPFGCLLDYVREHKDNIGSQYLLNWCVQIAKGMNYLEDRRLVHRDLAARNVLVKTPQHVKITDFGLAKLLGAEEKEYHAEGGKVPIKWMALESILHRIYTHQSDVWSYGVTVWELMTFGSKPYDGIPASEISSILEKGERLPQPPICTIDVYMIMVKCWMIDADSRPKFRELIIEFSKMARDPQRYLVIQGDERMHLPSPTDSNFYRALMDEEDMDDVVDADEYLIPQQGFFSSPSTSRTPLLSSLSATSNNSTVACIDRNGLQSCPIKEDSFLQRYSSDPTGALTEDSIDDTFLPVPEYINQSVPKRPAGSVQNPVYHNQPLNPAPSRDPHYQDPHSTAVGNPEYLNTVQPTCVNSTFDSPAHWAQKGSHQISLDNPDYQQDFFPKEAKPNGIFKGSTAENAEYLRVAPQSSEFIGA

Consider `Cc1ccc(-c2cccc(=O)o2)cc1`, for which the composite z-score in assay [1] is -0.466; in assay [2] it was 0.0694; in assay [3], -0.0115; in assay [5], -0.1; in assay [6], -0.39; in [7] it was 0.115. Also, the composite z-score in [8] came out at 0.483; in assay [9], 0.184; in assay [10], 1.35. Further, in assay [4], the z-score was 0.613 (inactive).

With `C=C(/C(=C/C[C@@H](OC(C)=O)c1ccccc1OCCO)c1cnc2ccccc2c1)C(C)C`, the composite z-score in [1] is 0.85; in [2], -0.0495; in assay [3], 0.168; in [5], 1.22; in [6], 0.312; in assay [7], 0.038. For the same compound, the composite z-score in assay [8] was found to be 1.15; in [9] it was 0.331; in assay [10] it was 1.7. In addition, in [4], the z-score is -0.333 (inactive).

In the case of `COCCCNC(=O)[C@@]1(Cc2ccccc2CN=[N+]=[N-])N=C(c2ccc(OCCCO)cc2)O[C@H]1c1ccccc1N=[N+]=[N-]`, the composite z-score in [1] amounted to 1.61; in assay [2], 1.05; in [3] it was 1.28; in assay [5] it was 1.35; in assay [6] it was 1.22; in assay [7] it was 0.15. Also, the composite z-score amounted to 0.706 in assay [8], 0.0902 in assay [9] and 0.542 in [10]. For the same compound, the z-score in [4] is -1.26 (inactive).

Turning to `CC(C)(C)OC(=O)CC[C@@]1(C(=O)N2CCCCC2)N=C(c2ccc(OCCCO)cc2)O[C@@H]1c1ccccc1N=[N+]=[N-]`, the composite z-score in assay [1] was determined as 1.13; in assay [2], 0.977; in assay [3] it was 0.964; in assay [5], 1.19; in assay [6] it was 1.3; in assay [7] it was 0.32. Also, the figures for the composite z-score in [8], in assay [9] and in [10] were 1.1, -0.139 and 0.899, respectively. The z-score in assay [4] is -0.405 (inactive).

As to `OCCCC1=CC(c2cccs2)N(Cc2cccc(OC(F)(F)F)c2)CC1` (stereo not given), the composite z-score is 1.32 in [1]; -0.14 in [2]; -0.138 in [3]; -0.566 in assay [5]; -0.729 in assay [6]; -0.547 in assay [7]. Also, the figures for the composite z-score in [8], in assay [9] and in [10] were -0.537, -0.015 and 0.756, respectively. The z-score in assay [4] is -0.733 (inactive).

With `CN(C)C(=O)[C@@]1(CCC(=O)OC(C)(C)C)COC(c2ccc(OCCCO)cc2)=N1`, the composite z-score is 0.999 in assay [1]; 0.66 in assay [2]; 0.945 in assay [3]; 0.625 in assay [5]; -0.459 in assay [6]; -0.785 in [7]. Further, the figures for the composite z-score in [8], in [9] and in [10] were -0.326, -1.19 and 0.279, respectively. Moreover, the z-score in [4] is 0.351 (inactive).

With `COCCOC(=O)N1C(=O)[C@@]2(c3cc(C#CCCO)ccc31)[C@H](c1ccc(OCCO)cc1)N1[C@H](c3ccccc3)[C@H](c3ccccc3)OC(=O)[C@H]1[C@@H]2C(=O)N1CCc2cc(OC)c(OC)cc2C1`, the composite z-score in [1] is 1.29; in assay [2], -0.0877; in assay [3], 0.232; in assay [5], 1.16; in assay [6] it was 1.31; in assay [7], 0.58. For the same compound, the composite z-score in assay [8] was 0.882; in assay [9] it was 0.582; in assay [10], 0.413. Also, the z-score in assay [4] was 0.309 (inactive).

As to `CC(C)c1ccc(NN2C(C(O)c3ccccn3)C=CC3C(=O)N(c4ccccc4)C(=O)C32)cc1` (stereo not given), the composite z-score turned out to be 1.52 in assay [1]; 0.753 in assay [2]; 0.105 in [3]; 1.53 in assay [5]; 1.31 in assay [6]; 0.69 in assay [7]. The composite z-score in assay [8] is 1.33; in assay [9], 0.454; in assay [10] it was -0.75. Besides, the z-score in [4] is -0.684 (inactive).

As for `COCCOC(=O)N1C(=O)[C@@]2(c3cc(C#CC4(O)CCCCCC4)ccc31)[C@H](C(=O)N1CCN(c3ncccn3)CC1)[C@H]1C(=O)O[C@H](c3ccccc3)[C@H](c3ccccc3)N1[C@@H]2c1ccc(O)cc1`, the composite z-score in assay [1] is 1.27; in assay [2], -0.127; in assay [3] it was 0.227; in assay [5], 0.45; in assay [6], 0.235; in [7], 0.152. In addition, the figures for the composite z-score in assay [8], in assay [9] and in assay [10] were 0.321, 0.0884 and 0.921, respectively. Also, the z-score in [4] was -0.756 (inactive).

On to `COc1ccc(CCNC(=O)[C@@H]2c3ccccc3C(=O)N(Cc3ccccc3C(F)(F)F)[C@H]2c2ccc(CO)cc2)cc1`, for which the composite z-score is 1.46 in assay [1]; -0.0126 in [2]; 0.946 in assay [3]; 0.176 in assay [5]; 0.013 in assay [6]; -1.01 in [7]. Further, the results for the composite z-score in assay [8], in [9] and in assay [10] were -0.348, -0.814 and 0.288, respectively. The z-score in assay [4] is 0.609 (inactive).

As to `O=C1O[C@@H](c2ccccc2)[C@@H](c2ccccc2)N2[C@@H](c3ccc(O)cc3)[C@]3(C(=O)Nc4ccc(C#CC5(O)CCCCCC5)cc43)[C@@H](C(=O)N3CCN(c4ncccn4)CC3)[C@H]12`, the composite z-score in [1] was 0.479; in assay [2] it was -0.125; in assay [3], -0.127; in assay [5], 0.74; in [6] it was 0.709; in [7] it was -0.0042. Besides, the composite z-score was 0.639 in assay [8], 0.226 in assay [9] and -0.293 in assay [10]. In [4], the z-score is -0.453 (inactive).

With `[N-]=[N+]=Nc1ccccc1[C@@H]1OC(c2ccc(OCCCO)cc2)=N[C@]1(CCS(=O)(=O)c1ccccc1)C(=O)NCc1ccccc1`, the composite z-score was determined as 1.29 in assay [1]; 1.24 in [2]; 1.28 in [3]; 1.25 in [5]; 0.309 in assay [6]; 0.0329 in assay [7]. In addition, the values for the composite z-score in [8], in assay [9] and in assay [10] were 1.18, -0.244 and 1.06, respectively. In addition, the z-score in assay [4] was 0.385 (inactive).

For `CC1CC/C=C\[C@H]2OC34C=CCN(c5ccc(Cl)cc5)C(=O)[C@H]3N(C(CO)C(C)C)C(=O)[C@]4(C)C2C(=O)O1` (stereo not given in full), the composite z-score was 1.86 in assay [1]; -0.0977 in assay [2]; 0.281 in [3]; -0.0355 in [5]; -0.364 in assay [6]; -0.799 in assay [7]. Also, the composite z-score is -0.786 in assay [8], -0.717 in assay [9] and 0.813 in assay [10]. Besides, in [4], the z-score is 0.323 (inactive).

Turning to `Cc1ccc(S[C@]2(C(=O)NCCN3CCOCC3)CC(=O)N(C3Cc4ccccc4C3)[C@@H]2c2ccc(CO)cc2)cc1`, the composite z-score in assay [1] is 1.48; in assay [2], 0.0662; in [3], 0.64; in assay [5] it was -0.644; in assay [6] it was -1.2; in assay [7], -1. In addition, the composite z-score in assay [8] is -0.804; in [9], -0.866; in assay [10] it was 0.345. The z-score in assay [4] was -0.0221 (inactive).

In the case of `CC(C)(C)OC(=O)CC[C@]1(C(=O)N2CCCCC2)N=C(c2ccc(OCCCO)cc2)O[C@H]1c1ccccc1CN=[N+]=[N-]`, the composite z-score in assay [1] turned out to be 1.68; in assay [2], 0.978; in assay [3] it was 0.92; in assay [5], 1.42; in assay [6], 1.3; in assay [7], 0.604. For the same compound, the composite z-score came to 1.41 in assay [8], 0.414 in assay [9] and 1.21 in [10]. Also, the z-score in assay [4] was -3.65 (inactive).

For `O=C1O[C@H](c2ccccc2)[C@H](c2ccccc2)N2[C@H]1[C@@H](C(=O)N1CCN(c3ncccn3)CC1)[C@]1(C(=O)Nc3ccc(C#CCCO)cc31)[C@H]2c1ccc(OCCO)cc1`, the composite z-score in assay [1] was found to be 1.66; in assay [2] it was 0.115; in assay [3] it was 0.536; in assay [5], 1.11; in assay [6] it was 1.28; in assay [7], 1.12. The results for the composite z-score in assay [8], in assay [9] and in assay [10] were 1.48, 0.949 and 0.463, respectively. The z-score in assay [4] was -0.0244 (inactive).

The values are drawn from PubChem BioAssay.
